Data on eight molecules can be found in PubChem BioAssay (Tox21).

The nature of assay [1]: qHTS assay to identify small molecule agonists of the peroxisome proliferator-activated receptor delta (PPARd) signaling pathway - cell viability counter screen (AID 743211). Also: nearly all actives have a fitted effect of over 55% in size. The essentials:
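Multiplexed format: after the 2 h room-temperature LiveBLAzer B/G FRET step, CellTiter-Glo was added to the same wells. Luminescence after 30 min gave cell viability; compound exposure was 17 h at 37C.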
(In general: In qHTS, concentration-response curves come from the screen itself.)

Assay [2] concerns the target Peroxisome proliferator-activated receptor delta (Homo sapiens) (UniProt Q03181). The assay can be described thus: qHTS assay to identify small molecule agonists of the peroxisome proliferator-activated receptor delta (PPARd) signaling pathway (AID 743212; calls by dose curve; also: potency is read from the fitted curve at half-maximal effect). The essentials:
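HEK293H UAS-bla reporter cells, human PPARd system; compounds delivered in DMSO after 5 h plating, then at 37 C. Beta-lactamase FRET read, 2 h RT substrate step.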

A short description of assay [3]: qHTS assay to identify small molecule antagonists of the peroxisome proliferator-activated receptor delta (PPARd) signaling pathway - cell viability counter screen (AID 743213). Also: nearly all actives have a fitted effect of over 50% in size. In outline: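 In this counter screen, HEK293H cells carrying a UAS-beta-lactamase reporter are co-treated with test compounds and 300 nM L165041 (final) for 17 h at 37 C; cell viability is quantified by CellTiter-Glo luminescence.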

For assay [4], the target named is Peroxisome proliferator-activated receptor delta (Homo sapiens) (UniProt Q03181). Description: qHTS assay to identify small molecule antagonists of the peroxisome proliferator-activated receptor delta (PPARd) signaling pathway (AID 743215; active = well fitted inhibition curve with a large enough effect in the signal ratio in the repeat runs, not every such curve was filed as active; the % refers to the signal ratio;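 also: cells stimulated with agonist L165041 at 300 nM final during compound exposure; series mostly up to about 62 µM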). In outline: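 With L165041 present at 300 nM final, compounds were incubated 17 h at 37 C on PPARd UAS-bla HEK293H cells. A FRET-based beta-lactamase substrate was then applied for 2 h at room temperature and fluorescence intensity recorded.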

Assay [5] can be described thus: qHTS assay to identify small molecule agonists of the farnesoid-X-receptor (FXR) signaling pathway - cell viability counter screen (AID 743218). Also: nearly all actives have a fitted effect of over 45% in size. The essentials:
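After 16 h at 37 C with test compounds, FXR-bla HEK 293T cells were given LiveBLAzer B/G substrate for 2 h at RT and then CellTiter-Glo; luminescence was taken after 30 min.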

Assay [6] in a line: qHTS assay to identify small molecule antagonists of the farnesoid-X-receptor (FXR) signaling pathway - cell viability counter screen (AID 743221; active = well fitted cell-killing curve with a large enough effect in the repeat runs, not every such curve was filed as active; also: nearly all actives have a fitted effect of over 50% in size). In outline: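 CellTiter-Glo, 30 min RT, luminescence; same wells as the LiveBLAzer FRET read. Cells: FXR-UAS-bla HEK 293T. Treatment: compound with chenodeoxycholic acid 50 uM final, 16 h at 37 C.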
Assay [7] deals with Vitamin D3 receptor (Homo sapiens) (UniProt P11473). The assay can be described thus: qHTS assay to identify small molecule agonists of the vitamin D receptor (VDR) signaling pathway (AID 743222; calls by dose curve). The essentials: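 VDR-bla cells were seeded, left 4 h, treated with compounds in DMSO for 16 h, incubated 2 h at RT with B/G FRET substrate, and read for fluorescence.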
Assay [8] shares this target. The assay can be described thus: qHTS assay to identify small molecule antagonists of the vitamin D receptor (VDR) signaling pathway (AID 743223; active = well fitted inhibition curve with a large enough effect in the signal ratio in the repeat runs, not every such curve was filed as active; the % refers to the signal ratio). The essentials: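 After VDR-bla cells are plated and left 4 h at 37C, DMSO-dissolved compounds and 3 nM (final) calcitriol agonist are added. Incubation continues 16 h at 37C; FRET beta-lactamase substrate then develops 2 h at room temperature.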

The nature of assay [9]: qHTS assay to identify small molecule agonists of the vitamin D receptor (VDR) signaling pathway - cell viability counter screen (AID 743224). Also: series mostly up to about 63 µM; nearly all actives have a fitted effect of over 50% in size. The essentials:
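Here cell health was gauged by luminescent ATP detection (CellTiter-Glo, 30 min RT) in VDR-bla cells that had been incubated with test compounds for 16 h at 37C and 5% CO2.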

A short description of assay [10]: qHTS assay to identify small molecule antagonists of the vitamin D receptor (VDR) signaling pathway - cell viability counter screen (AID 743225). Also: nearly all actives have a fitted effect of over 50% in size. In outline: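 Cytotoxicity toward the VDR-bla HEK 293T line was scored by ATP-based CellTiter-Glo luminescence, read in the wells already used for the beta-lactamase readout after 16 h compound treatment under 3 nM 1-alpha,25-dihydroxyvitamin D3 stimulation.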

The nature of assay [11]: qHTS assay to identify small molecule agonists of the NFkB signaling pathway (AID 1159509; active = well fitted curve in the direction sought with a large enough effect in the signal ratio in the repeat runs, not every such curve was filed as active; the % refers to the signal ratio; also: series mostly up to about 61 µM). The essentials: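 After overnight attachment, reporter cells received test compounds, DMSO or positive controls and were incubated 5 hr at 37 C. FRET substrate was then added for 1.5 hr at room temperature before dual-emission fluorescence reading.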
Assay [12] can be described thus: qHTS assay to identify small molecule agonists of the NFkB signaling pathway - cell viability counter screen (AID 1159515; calls by dose curve; also: series mostly up to about 61 µM; nearly all actives have a fitted effect of over 55% in size). In outline: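 5 hr compound treatment of NFkB-bla ME-180 cells (2,000/well, seeded overnight beforehand), followed by reporter substrate for 1.5 hr. CellTiter-Glo added afterward; luminescence after 30 min RT.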
Assay [13] in a line: qHTS assay to identify small molecule agonists of the endoplasmic reticulum stress response signaling pathway (AID 1159516; active = well fitted activation curve with a large enough effect in the signal ratio in the repeat runs, not every such curve was filed as active; the % refers to the signal ratio). In outline: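 Reporter HeLa cells (ESRE-beta-lactamase) underwent 5 hr compound incubation at 37 C and 5% CO2 in quantitative HTS format. Detection followed 2 hr of FRET substrate loading at room temperature.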
Assay [14] can be described thus: qHTS assay to identify small molecule agonists of the endoplasmic reticulum stress response signaling pathway - cell viability counter screen (AID 1159517; calls by dose curve). The essentials:
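Cells, HeLa ESRE-bla; density, 1,500/well; dosing, 5 hr at 37 C, 5% CO2; readout, CellTiter-Glo luminescence after 30 min RT.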

Assay [15] is described as follows: qHTS assay to identify small molecule antagonists of the retinoid-related orphan receptor gamma (ROR-gamma) signaling pathway - cell viability counter screen (AID 1159520). Also: nearly all actives have a fitted effect of over 50% in size. In outline: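 Cytotoxicity was read from cellular ATP (CellTiter-Glo luminescence) after 16 hr at 37 C with 1 uM doxycycline induction. The inducer was added 2 hr after compound transfer to Tet-on ROR gamma CHO cells.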

The target in assay [16] is Nuclear receptor ROR-gamma (Homo sapiens) (UniProt P51449). The assay can be described thus: qHTS assay to identify small molecule antagonists of the retinoid-related orphan receptor gamma (ROR-gamma) signaling pathway (AID 1159521; also: nearly all actives have a fitted effect of over 50% in size; also: potency is read from the fitted curve at half-maximal effect). The essentials:
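Readout: ONE-Glo luciferase luminescence, 30 min at room temperature. System: Tet-on RORγ CHO, RORE-LUC. Sequence: compound 2 h, doxycycline 1 uM final, 16 h at 37 C.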

Assay [17] can be described thus: qHTS assay to identify small molecule agonists of the AP-1 signaling pathway - cell viability counter screen (AID 1159525; calls by dose curve; also: nearly all actives have a fitted effect of over 55% in size). In outline: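 Luminescent ATP readout (Cell Titer Glo, 30 min RT), normalised to DMSO and tetra n-octyl ammonium bromide controls. Cells were ME-180 AP-1-bla in 0.5% dialyzed FBS Opti-MEM, with a 5 h, 37 °C compound exposure.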
The nature of assay [18]: qHTS assay to identify small molecule agonists of the AP-1 signaling pathway (AID 1159526; calls by dose curve).
Assay [19] addresses Bile acid receptor (Homo sapiens) (UniProt Q96RI1). The assay can be described thus: qHTS assay to identify small molecule antagonists of the farnesoid-X-receptor (FXR) signaling pathway (AID 743217; active = well fitted inhibition curve with a large enough effect in the signal ratio in the repeat runs, not every such curve was filed as active; the % refers to the signal ratio). In outline:
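In this cell-based antagonist screen, inhibition of CDCA-driven (50 uM final) UAS-beta-lactamase expression in HEK 293T cells was measured by FRET fluorescence following 16 h compound exposure at 37 °C.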

Assay [20] shares this target. Description: qHTS assay to identify small molecule agonists of the farnesoid-X-receptor (FXR) signaling pathway (AID 743220; active = well fitted activation curve with a large enough effect in the signal ratio in the repeat runs, not every such curve was filed as active; the % refers to the signal ratio). The essentials:
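Beta-lactamase reporter under UAS control in GeneBLAzer FXR HEK 293T cells (5000/well) measured with LiveBLAzer FRET substrate after 2 h at room temperature. Compound exposure lasted 16 h at 37C.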

Inconclusive results are not listed. Some structures have more than one record in an assay (separate samples or runs), and their calls can disagree. Active and inactive are the calls of the source. Unless noted, calls follow the shape of the dose curve; as a rule, active = well fitted curve in the direction sought with a large enough effect in the repeat runs; inconclusive = weak or mixed curves; inactive = no such curve, though single readings can be large; an effect the other way counts as inactive or inconclusive.

Sequence of Vitamin D3 receptor (Homo sapiens) (P11473 whole entry, looked up): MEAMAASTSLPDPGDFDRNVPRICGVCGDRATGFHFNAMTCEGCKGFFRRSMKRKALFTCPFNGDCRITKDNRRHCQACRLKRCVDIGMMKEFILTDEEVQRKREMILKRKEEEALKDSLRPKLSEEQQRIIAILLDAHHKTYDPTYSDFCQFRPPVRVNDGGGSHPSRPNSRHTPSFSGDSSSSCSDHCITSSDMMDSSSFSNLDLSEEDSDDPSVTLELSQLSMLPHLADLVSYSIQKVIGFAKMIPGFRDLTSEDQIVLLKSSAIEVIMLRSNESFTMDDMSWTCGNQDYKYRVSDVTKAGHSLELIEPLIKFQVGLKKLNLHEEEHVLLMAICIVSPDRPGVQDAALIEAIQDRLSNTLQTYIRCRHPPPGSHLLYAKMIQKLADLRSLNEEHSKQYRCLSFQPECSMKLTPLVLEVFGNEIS
Sequence of Bile acid receptor (Homo sapiens) (Q96RI1 whole entry, looked up): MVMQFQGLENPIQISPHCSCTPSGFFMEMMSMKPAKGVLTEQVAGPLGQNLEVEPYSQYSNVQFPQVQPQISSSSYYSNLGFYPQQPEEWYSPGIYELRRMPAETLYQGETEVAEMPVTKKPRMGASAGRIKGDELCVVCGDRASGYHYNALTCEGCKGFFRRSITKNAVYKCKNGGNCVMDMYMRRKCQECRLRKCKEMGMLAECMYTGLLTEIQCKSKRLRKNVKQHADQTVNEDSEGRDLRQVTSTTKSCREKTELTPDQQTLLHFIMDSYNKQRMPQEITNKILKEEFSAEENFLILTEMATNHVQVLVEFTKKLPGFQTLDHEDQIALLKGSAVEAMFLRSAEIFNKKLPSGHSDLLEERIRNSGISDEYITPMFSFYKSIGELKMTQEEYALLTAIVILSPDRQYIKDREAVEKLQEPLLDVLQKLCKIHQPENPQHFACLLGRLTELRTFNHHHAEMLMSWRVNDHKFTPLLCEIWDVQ
Sequence of Peroxisome proliferator-activated receptor delta (Homo sapiens) (Q03181 whole entry, looked up): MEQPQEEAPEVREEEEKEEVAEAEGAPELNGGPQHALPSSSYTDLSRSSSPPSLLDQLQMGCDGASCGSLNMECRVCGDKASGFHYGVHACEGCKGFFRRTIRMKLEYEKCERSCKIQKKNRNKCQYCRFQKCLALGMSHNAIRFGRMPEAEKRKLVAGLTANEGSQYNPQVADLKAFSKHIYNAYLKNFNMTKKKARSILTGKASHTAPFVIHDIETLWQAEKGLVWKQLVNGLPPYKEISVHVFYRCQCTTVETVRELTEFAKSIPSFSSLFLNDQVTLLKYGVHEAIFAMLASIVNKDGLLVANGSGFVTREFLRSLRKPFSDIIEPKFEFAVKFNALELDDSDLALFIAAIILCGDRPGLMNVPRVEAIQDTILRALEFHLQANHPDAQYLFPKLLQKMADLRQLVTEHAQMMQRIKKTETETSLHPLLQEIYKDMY

As to `CCCCCCCCCCCOC(=O)c1ccccc1C(=O)OCCCCCCCCCCC`, the Potency entry in assay [1], in [2], in assay [3], in assay [4], in [5] and in assay [6] was “inactive” throughout. For the same molecule, the Potency entry in assay [9], in assay [10], in assay [12], in assay [14], in [15] and in [16] was “inactive” throughout. In addition, in assay [17], the Potency entry was “inactive”. For the same molecule, the molecule was classed as inactive in assay [7], in assay [8], in assay [11], in [13] and in assay [18].
Regarding `NC(=S)Nc1ccccc1`, the Potency result in assay [1], in assay [2], in [3], in assay [4], in assay [19] and in [6] was “inactive” throughout. Further, the Potency entry in [9], in [10], in assay [12], in assay [14], in assay [15] and in [17] was “inactive” throughout. Also, the result in assay [20], in assay [7], in [8], in assay [11], in [13] and in assay [18] was inactive. Also, in [16], the Potency is 31.1 µM (active) and inactive.
`Oc1ccc(-c2ccccc2)cc1`: the Potency result in assay [1], in assay [2], in [3], in assay [4], in assay [19] and in assay [5] was “inactive” each time. For the same molecule, the Potency result in [6], in assay [9], in [12], in assay [14], in [15] and in assay [16] was “inactive” each time. Also, in [17], the Potency result is “inactive”. For the same molecule, the molecule was classed as inactive in [20], in assay [7], in assay [8], in assay [11], in [13] and in [18].
`O=C(O)C(F)(F)C(F)(F)C(F)(F)C(F)(F)C(F)(F)C(F)(F)C(F)(F)F`: the Potency result in assay [1], in assay [3], in [6], in assay [9], in assay [12] and in assay [14] was “inactive” throughout. For the same molecule, the Potency result in [15], in assay [16] and in [17] was “inactive” in each case. For the same molecule, in assay [2], the Potency is 19.4 µM (active). The outcome in assay [7], in assay [8], in assay [11], in [13] and in [18] was inactive.
For the molecule `CCOc1cc(C=O)ccc1O`, the Potency entry in assay [1], in [2], in assay [3], in [4], in assay [5] and in [6] was “inactive” each time. The Potency result in [9], in assay [10], in [12], in [14], in assay [15] and in assay [16] was “inactive” throughout. Besides, the Potency result in assay [17] was “inactive”. For the same molecule, the call in [7], in assay [8], in [11], in assay [13] and in assay [18] was inactive.
For the molecule `O=S(=O)(Oc1ccc(Cl)cc1)c1ccc(Cl)cc1`, the Potency entry in assay [1], in [2], in [3], in assay [4], in assay [5] and in assay [6] was “inactive” each time. For the same molecule, the Potency entry in assay [9], in assay [12], in assay [14], in [15], in assay [16] and in [17] was “inactive” each time. Moreover, the outcome in assay [7], in assay [8], in [11], in assay [13] and in [18] was inactive.
For `O=[N+]([O-])c1c(Cl)c(Cl)c(Cl)c(Cl)c1Cl`, the Potency entry in assay [1], in assay [2], in assay [3], in assay [4], in assay [6] and in assay [9] was “inactive” each time. In addition, the Potency entry in assay [12], in assay [14], in assay [15], in assay [16] and in [17] was “inactive” in each case. Besides, the molecule was classed as inactive in assay [7], in assay [8], in [11], in assay [13] and in assay [18].
As for `O=Cc1ccco1`, the Potency entry in assay [1], in assay [2], in assay [3], in assay [4], in assay [6] and in assay [9] was “inactive” throughout. Moreover, the Potency result in assay [10], in [12], in assay [14], in [15], in assay [16] and in [17] was “inactive” throughout. In addition, the molecule was classed as inactive in assay [7], in assay [8], in [11], in [13] and in [18].
